Rab9 promoter act – activators of Rab9 promoter; 320,000 tested, 2.8% active; Huh7 Rab9 promoter-luciferase reporter, luminescence, 24 h; AID 485297; Potency, µM (series often up to 9.22 µM), inactives show at the top dose activation, negative = inhibition, actives largely listed as activators; further: % of control where 0% means no effect; nearly all actives have a fitted effect of over 60% in size
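Luminescence from Amplite-detected luciferase (10 minutes, ambient) reports Rab9 promoter activation. Before that, stable Rab9-luciferase Huh7 cells (1500/well, reduced-serum OP-MEM I plus 10% FBS) were exposed to compound for 24 hours at 37C.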
NPC1 promoter act – NPC1 promoter activation | Huh7 NPC1 promoter luciferase reporter, 24 h | Potency, µM (top dose mostly 9.22 µM), for inactives: at the highest dose activation, most hits filed as activators | 320,000 tested, 2.4% active | AID 485313; further: % of control where 0% means no effect; nearly all actives have a fitted effect of over 60% in size
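Luciferase expression driven by the NPC1 promoter was measured in stably transfected Huh7 cells after a 24 h compound incubation, using a luciferase reagent and a luminescence read.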
ELG1 genotox – inducers of genotoxicity in HEK293T ELG1-luciferase cells | HEK293T ELG1-luciferase reporter, luminescence, 16 h | AID 504466 | Potency, µM (top dose mostly 46 µM), for the others: at the top dose activity change, positive = activation, hits mostly activators | 330,000 tested, 1.3% active; further: % of control where 0% means no effect; nearly all actives have a fitted effect of over 60% in size
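HEK293T cells expressing luciferase-tagged ELG1 were exposed to compound or DMSO vehicle for 16 hr at 37 °C and 5% CO2. Luciferase activity was then measured with ONE-Glo after 30 min at room temperature.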
FLuc modulator – counter-screen for miR-21 project: firefly luciferase inhibitors or activators | P08659 | purified FLuc, Km substrates, luminescence inhibition | Potency, µM (top dose mostly 57.5 µM), without a hit: at the top dose activity change, negative = inhibition, usual class: inhibitors | 360,000 tested, 6.9% active | AID 588342;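 further: plate controls were vehicle for no effect and reference inhibitor for full effect; nearly all actives have a fitted effect of over 55% in size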
Target sequence (P08659 whole entry, looked up): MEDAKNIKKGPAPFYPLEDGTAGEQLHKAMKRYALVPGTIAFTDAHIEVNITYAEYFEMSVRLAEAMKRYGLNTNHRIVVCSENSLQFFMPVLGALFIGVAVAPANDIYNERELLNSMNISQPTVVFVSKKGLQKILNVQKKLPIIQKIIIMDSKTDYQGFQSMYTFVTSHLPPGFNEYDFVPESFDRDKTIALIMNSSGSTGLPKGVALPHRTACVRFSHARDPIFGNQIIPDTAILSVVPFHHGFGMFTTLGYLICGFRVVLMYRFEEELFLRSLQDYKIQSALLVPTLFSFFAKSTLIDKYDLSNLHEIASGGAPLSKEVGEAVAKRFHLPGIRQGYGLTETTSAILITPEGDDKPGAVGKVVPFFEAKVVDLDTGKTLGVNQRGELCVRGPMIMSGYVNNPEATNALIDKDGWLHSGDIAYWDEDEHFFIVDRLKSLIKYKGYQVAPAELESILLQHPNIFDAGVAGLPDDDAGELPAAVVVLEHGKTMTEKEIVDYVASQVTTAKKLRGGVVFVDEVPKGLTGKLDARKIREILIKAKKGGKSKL
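Purified P. pyralis luciferase (10nM final) with 10uM D-luciferin and 10uM ATP (Km levels) in 50mM Tris acetate pH 7.5, 10mM Mg acetate, 0.01% Tween-20, 0.05% BSA; qHTS 6-point titration, ~60 µM downward; luminescence read.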
SMN2 splice enh – enhancers of SMN2 splice variant expression | 210,000 tested, 2.8% active | HEK293 SMN2-luciferase splicing reporter, luminescence, 30-36 h | Potency, µM (highest dose often 46.1 µM), for inactives: at the top dose activity change, positive = activation, hits mostly activators | AID 1458; further: % of control where 0% means no effect; nearly all actives have a fitted effect of over 55% in size
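HEK293 cells carry an SMN2 minigene-luciferase reporter in which exon 7 inclusion puts luciferase in frame. Cells were seeded at 2000 cells/well, attached for 10-12 hours, then exposed to compounds for 30-36 hours at 37C before ONE-Glo luminescence.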
The depositor's hits bear a star; [ ] = another dose, or the depositor's remark. Sampled rows, rich in hits. Any-hit rate of the full collection: about 7.4%. The call rests on the fitted dose curve; in most records, active means well fitted curve in the direction sought with a large enough effect; inconclusive means small, poorly fitted or top-dose-only effect, or another doubt; inactive means no such curve, though single readings can be large; an effect the other way counts as inactive or inconclusive. Potency means the concentration at half of the fitted maximal effect.

`CCOC(=O)c1sc(N/N=C/c2cccc(C)c2)nc1C` gave Rab9 promoter act inconclusive, NPC1 promoter act inconclusive, ELG1 genotox 11.0%, FLuc modulator 8.49µM* and SMN2 splice enh 20.4%.
`Cc1ccc2c(c1)NC(=O)c1cccnc1N2` gave Rab9 promoter act inconclusive, NPC1 promoter act 3.16µM*, ELG1 genotox inconclusive, FLuc modulator 12µM* and SMN2 splice enh 11.2µM*.
Cn1c(=O)n(C)c2cc(N3CCCCC3)c(NC(=O)c3ccc(Cl)cc3)cc21 was read as FLuc modulator -5.1% and SMN2 splice enh 2.7%.
Screening CCCCc1nnc(NC(=O)C2CCCO2)s1 (stereo not drawn) returned Rab9 promoter act 28.2%, NPC1 promoter act 10.7%, ELG1 genotox 14.8%, FLuc modulator -2.3%[2.3 µM] and SMN2 splice enh 35.5µM*.
Screening O=C1SC(SCc2ccccc2Cl)=N/C1=C\c1ccc(C(=O)O)cc1 returned Rab9 promoter act -3.8%, NPC1 promoter act -4.5%, ELG1 genotox -0.5%, FLuc modulator 21.3µM* and SMN2 splice enh -0.2%.
O=C(NCc1cccs1)C1CC(c2ccc(Cl)cc2)=NO1 (stereo not drawn) was read as Rab9 promoter act 2.6%, NPC1 promoter act 4.8%, ELG1 genotox 10.2% and FLuc modulator inconclusive.
Screening NC(=O)c1ncn([C@@H]2O[C@H](CO)[C@@H](O)[C@H]2O)c1O returned Rab9 promoter act -4.6%[46.1 µM], NPC1 promoter act 0.8%[46.1 µM], ELG1 genotox 2.6%, FLuc modulator -1.8% and SMN2 splice enh -6.5%.
`O=c1c2ccccc2cnn1-c1ccc(Br)cc1` gave Rab9 promoter act 1.58µM*, NPC1 promoter act 0.708µM*, ELG1 genotox inconclusive, FLuc modulator 3.38µM* and SMN2 splice enh 2.82µM*.
`Cc1ccc2c(CNCc3cccs3)c(C(=O)O)n(Cc3ccc(F)cc3)c2c1` gave FLuc modulator -10.3%.
Screening COc1ccccc1CNC(=O)C/C(C)=N/NC(=O)COc1ccc(C)cc1Br returned Rab9 promoter act -2.4%, NPC1 promoter act -7.4%, ELG1 genotox -1.3%, FLuc modulator -2.7% and SMN2 splice enh 24.9%.
Screening O=C1CN(C(=O)CSc2nc(-c3ccc(Cl)cc3)cs2)c2ccccc2N1 returned Rab9 promoter act -14.7%, NPC1 promoter act -2.3%, ELG1 genotox 1.2%, FLuc modulator -24.6% and SMN2 splice enh -55.2%.
`Nn1c(COc2ccc(Cl)cc2)nc2ccccc2c1=O` gave Rab9 promoter act inconclusive, NPC1 promoter act inconclusive, ELG1 genotox inconclusive, FLuc modulator inconclusive and SMN2 splice enh 14.1µM*.
`CCOc1ccc(C(=O)Nc2ccc3nc(N4CCN(CC)CC4)cc(C)c3c2)cc1` gave Rab9 promoter act -5.2%[1.84 µM], NPC1 promoter act -3.1%, ELG1 genotox -10.9% and FLuc modulator inconclusive.
`CCOC(=O)Cc1csc(N/N=C/c2ccccc2)n1` gave Rab9 promoter act 19.8%, NPC1 promoter act 29.1%, ELG1 genotox 8.7%, FLuc modulator 15.1µM* and SMN2 splice enh 2.5%.
`COc1ccc(-c2nc3c(c4c2C[C@H](c2ccccc2)OC4)CN(S(=O)(=O)c2ccc(C)cc2)CC3)c(C)c1` gave SMN2 splice enh -4.3%[9.22 µM].
COc1ccc2c(C(=O)c3ccc(C)cc3)n(Cc3ccc(C(N)=O)cc3)[n+]([O-])c2c1 was read as Rab9 promoter act inconclusive, NPC1 promoter act inconclusive, ELG1 genotox inconclusive and FLuc modulator 13.5µM*.
Screening CC(=O)N1CCc2cc(N=NC3=C(O)CCCC3=O)ccc21 returned Rab9 promoter act 3.55µM*, NPC1 promoter act inconclusive, ELG1 genotox inconclusive, FLuc modulator 15.1µM* and SMN2 splice enh 171.2%.
Screening CCOc1ccc(/C=C(\C#N)C(=O)Nc2ccccn2)cc1 returned Rab9 promoter act 4.0%, NPC1 promoter act 2.3%, ELG1 genotox -0.3% and FLuc modulator 3.38µM*.
`O=C(CSc1nc2ccccc2s1)c1cc2ccccc2o1` gave FLuc modulator 16.9µM* and SMN2 splice enh -0.2%.
COc1ccc(-n2c(=S)[nH]c3cc(C(=O)N4CCN(c5ccccc5)CC4)ccc3c2=O)c(OC)c1 was read as Rab9 promoter act -2.6%, NPC1 promoter act 0.2%, ELG1 genotox -10.4% and FLuc modulator 0.9%.
Screening CCOc1ccc(NC(=NCc2ccc3c(c2)OCO3)SC2CC(=O)N(c3ccccc3)C2=O)cc1 (stereo not drawn) returned Rab9 promoter act 1.7%, NPC1 promoter act -4.5%, ELG1 genotox 5.1%, FLuc modulator 9.7% and SMN2 splice enh 18.9%.
Screening COc1ccc(-c2nsc3c(N4CCCC4)ncnc23)cc1 returned Rab9 promoter act 0.112µM*, NPC1 promoter act 3.98µM*, FLuc modulator 0.135µM* and SMN2 splice enh inconclusive.
For COc1ccc(CNC(=O)CSCc2nc(-c3ccccc3C)oc2C)cc1 the results were FLuc modulator inconclusive and SMN2 splice enh -17.0%.
For CCOC(=O)CNC(=O)CSc1nnc(NC(=O)c2ccc(S(=O)(=O)N3CCOCC3)cc2)s1 the results were Rab9 promoter act 0.2%, NPC1 promoter act -2.3%, ELG1 genotox 2.9% and FLuc modulator inconclusive.
For CCN1C(=O)/C(=C\N2CCCc3ccccc32)SC1=S the results were Rab9 promoter act 23.5%, NPC1 promoter act 10.8%, ELG1 genotox 12.8%, FLuc modulator inconclusive and SMN2 splice enh 0.8%.
For O=C(NNc1nc2ccccc2s1)c1ccccc1F the results were Rab9 promoter act 1.7%, NPC1 promoter act 7.4%, ELG1 genotox -1.5%, FLuc modulator -1.1% and SMN2 splice enh 0.0%.
`O=c1oc2ccccc2cc1-c1ccccc1` gave Rab9 promoter act inconclusive, NPC1 promoter act 19.4%, ELG1 genotox inconclusive, FLuc modulator inconclusive and SMN2 splice enh 21.4%.
For COCCCNC(=O)c1c(NC(=O)Cc2coc3cc(C)ccc23)sc2c1CCCC2 the results were FLuc modulator -16.8% and SMN2 splice enh inconclusive.
For Cc1cc(C)cc(Oc2c(C(F)(F)F)oc3c(CN4CCCC(C)C4)c(O)ccc3c2=O)c1 (stereo not drawn) the results were FLuc modulator 1.1% and SMN2 splice enh 3.3%.
For Cc1ccc(S(=O)(=O)NCc2cn3c(C)csc3n2)cc1 the results were Rab9 promoter act -2.0%, NPC1 promoter act -0.7%, ELG1 genotox -2.1%, FLuc modulator -1.5% and SMN2 splice enh 14.2%.
Screening O=C(/C=C/c1ccc([N+](=O)[O-])cc1)Nc1cccc(C(=O)Nc2ccccc2C(=O)O)c1 returned Rab9 promoter act -5.9%, NPC1 promoter act -2.6%, ELG1 genotox -9.4% and FLuc modulator 5.36µM*.
O=C(Nc1ccccc1)c1ccc(COc2ccccc2)cc1 was read as Rab9 promoter act inconclusive, NPC1 promoter act inconclusive, ELG1 genotox 7.8%, FLuc modulator -13.5% and SMN2 splice enh 9.2%.
CCc1ccc(Nc2ncccc2C#N)cc1 was read as Rab9 promoter act 4.2%, NPC1 promoter act 1.6%, ELG1 genotox 7.2%, FLuc modulator inconclusive and SMN2 splice enh 8.4%.
Screening Cc1ccccc1CN1C(=O)C(O)(CC(=O)c2cccc(Br)c2)c2ccccc21 (stereo not drawn) returned FLuc modulator 1.6% and SMN2 splice enh -6.2%.

From PubChem BioAssay
